Screening data deposited in PubChem BioAssay by National Center for Advancing Translational Sciences (NCATS).
aSyn rescue: qHTS of alpha-syn Inhibitors; Yeast expressing alpha-synuclein, growth rescue, BacTiter-Glo, 24 h; Potency, µM (titrated, usually from 46.1 µM), without a hit: top-dose growth rescue (activation), most hits filed as activators; 370,000 tested, 0.14% active; AID 652106, 2013; note: % of control where 0% means no effect; nearly all actives have a fitted effect of over 65% in size
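Screening used galactose-induced yeast with toxic alpha-synuclein levels, exposed to compound for 24 hr at 30 deg C. Cell growth, read with BacTiter-Glo luminescence, gave the measured signal.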
FUS yeast rescue: qHTS for Suppressors of FUS Proteinopathy: Primary screen using FUS-linked yeast assay | S. cerevisiae FUS-expressing, growth rescue, OD600, 24 h | 390,000 tested, 0.24% active | AID 1347120, 2019 | Potency, µM (series often up to 76.6 µM), most hits filed as activators;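 note: plate controls were DMSO vehicle for no effect and reference control for full effect; nearly all actives have a fitted effect of over 55% in size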
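Yeast expressing FUS under galactose induction, OD 0.005 in 2% galactose medium; compounds in a dilution series, 24 h at 30C. Growth rescue by absorbance at 600 nm; CP55940 positive control, DMSO negative.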
TDP-43 yeast inh: qHTS of TDP-43 Inhibitors | TDP-43 expressing yeast growth rescue, BacTiter-Glo, 24 h | Potency, µM (series often up to 46.1 µM), inactives show at the top dose growth rescue (activation), hits mostly activators | 410,000 tested, 1.8% active; note: % of control where 0% means no effect; nearly all actives have a fitted effect of over 50% in size
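Luminescence from BacTiter-Glo reports growth of TDP-43-expressing yeast after 24 hr at 30 deg C with compound. Cells were raffinose-pregrown to mid-log, then seeded in galactose medium at OD600=0.02.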
Abeta yeast res: qHTS for compounds that reverse cellular toxicity of Amyloid beta (A-beta) peptide in yeast: Primary Screen | Potency, µM (series often up to 46.1 µM), hits mostly activators | 410,000 tested, 0.063% active | yeast expressing A-beta42, growth rescue, OD600, 48 h; response scale: 0% DMSO, 100% iron-clioquinol control; note: nearly all actives have a fitted effect of over 55% in size
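Yeast A-beta toxicity model in growth medium with pinned compounds, 48 h at 30 C; growth read as absorbance at 600 nm. Normalized to FeCl3/clioquinol equimolar mix (positive) and DMSO (negative).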
* = called active by the depositor; i = inactive; ? = inconclusive; · = no result shown; [ ] = another dose, or the depositor's remark. Rows were chosen to be rich in hits. Some 2.1% of all compounds tested hit in one or more screens of this group. Calls come from the whole dose curve; as a rule, active = well fitted curve in the direction sought with a large enough effect; inconclusive = small, poorly fitted or top-dose-only effect, or another doubt; inactive = no such curve, though single readings can be large; an effect the other way counts as inactive or inconclusive. Potency is the fitted concentration of half-maximal effect.

SMILES	aSyn rescue	FUS yeast rescue	TDP-43 yeast inh	Abeta yeast res
COc1ccc(-c2nc(C)c(CCNC(=O)c3cccc(C)c3)s2)cc1OC	-6.2%	i	22.4µM*	i
CCOC(=O)N1CCN(Cc2nc3cc(NC(=O)c4ccc([N+](=O)[O-])cc4)ccc3n2C(C)C)CC1	·	i	13.9%	i
CCN(CC)C(=O)C1CCCN(c2ncnc3c2cnn3-c2ccc(Cl)cc2)C1 (stereo not drawn)	2.7%	?	20µM*	i
O=C1c2ccccc2NC(c2ccccc2)N1Cc1ccccc1 (stereo not drawn)	9.5%	i	15.8µM*	i
COc1ccc(S(=O)(=O)N2CCN(C(=O)c3oc4ccccc4c3C)CC2)cc1	-15.3%	?	11.2µM*	i
C=CCC[C@@H](Cc1ccc(F)cc1)C(=O)OC[C@@H](Cc1c[nH]c2ccccc12)NC(=O)[C@@H](CC=C)CC(=O)N[C@H](CO)Cc1ccccc1	3.1%	25.1µM*	9.1%	i
Cc1cc(NC(=O)c2cc(-c3ccccc3C)nc3ccccc23)no1	0.6%	·	0.0%	i
Clc1cccc(N2CCN(c3ncnc4c3nc3n4CCCC3)CC2)c1	·	i	15.8µM*	i
N/C(=N\OC(=O)c1ccc2ccccc2c1)c1ccccn1	-6.8%	i	-13.1%[0.397 µM]	i
O=C(Cn1c(=O)oc2cc(S(=O)(=O)NCc3ccccc3)ccc21)NCc1ccccc1Cl	·	i	13.1%	i
O=c1oc2ccccc2n1CCCOc1ccccc1Cl	·	i	15.8µM*	i
O=C(Cn1ncc2c3ccccc3n(Cc3cccc(Cl)c3)c2c1=O)NC1CCCCCC1	·	i	0.0%[9.22 µM]	i
CC(=O)c1c(N2CCOCC2)nc2ccc(Br)cc2c1-c1ccccc1	8.9%	i	14.1µM*	i
COc1ccc(CNC(=O)c2nc(S(=O)(=O)Cc3ccccc3)ncc2Cl)cc1	0.0%	i	16.6%	i
CCOC(=O)c1[nH]c(C)c(CCC(=O)NC(C)c2ccccc2)c1C (stereo not drawn)	·	i	20.4%[9.22 µM]	i
O=C(CNc1ccccc1-c1ccccc1)NCc1ccccc1	6.5%	·	20µM*	i
COc1cc2ccccc2cc1C(=O)Nc1cccc(-c2nc3cc(C)c(C)cc3o2)c1	·	i	17.8%	i
NC(=O)c1nsc(C(=O)N(c2ccccc2)C(C(=O)NC2CCCC2)c2ccc3ncccc3c2)c1N (stereo not drawn)	-1.3%	i	13.4%	i
Cc1cccc(NNC(=S)Nc2c(C)cccc2C)c1	11.9%	i	?	7.08µM*
C=CCn1c(SCC(=O)Nc2cc3oc4ccccc4c3cc2OC)nnc1-c1cnccn1	1.8%	i	17.4%	i
O=[N+]([O-])c1ccc2c(c1)/C(=C/c1ccc(C=S)cc1)C=C2	0.8%	·	·	·
Cc1cccc(N2C(S)=C(C#N)C(=O)NC23CCCCC3)c1	8.1%	·	-24.6%	i
O=c1oc2ccccc2c2c1ccc1ccccc12	6.9%	i	35.5µM*	i
COC(=O)c1ccc(Cn2c(SCC(=O)NCc3ccccc3)nc3ccccc32)cc1	·	?	35.5µM*	i
CC(Cc1cccs1)NC(=S)Nc1ccc(Cl)cc1 (stereo not drawn)	-18.0%	i	-13.5%[0.397 µM]	?
SMILES	aSyn rescue	FUS yeast rescue	TDP-43 yeast inh	Abeta yeast res
O=C(NCc1ccccc1)c1ccc(-c2ccc(F)c(F)c2)c2ccoc12	-0.9%	i	-7.9%	i
Oc1ccc(N=Nc2ccc3c(c2)OCCO3)c2ncccc12	?	i	22.4µM*	?
Cc1c(C(=O)NCc2ccccc2Cl)sc2ncnc(N(C)C3CCCCC3)c12	·	i	?	i
COc1ccccc1Cc1c(-c2ccc(OC)c(OC)c2)nc2c(C)cc(Br)cn12	0.6%	?	17.8µM*	i
Cc1cc(C)cc(OCC(=O)N2CCC(c3nc4ccccc4o3)CC2)c1	·	i	22.4µM*	i
Cc1ccc(-c2nc3cccnc3o2)cc1NC(=O)COc1ccc(Cl)cc1C	-2.8%	i	12.5%	i
N#Cc1ccccc1NC(=O)C(=O)NCC(c1cccnc1)N1CCc2ccccc21 (stereo not drawn)	·	i	1.9%	i
Cc1cccc(N2C(=O)C(CC(=O)Nc3ccc(F)cc3)N(C3CCCC3)C2=O)c1 (stereo not drawn)	·	i	-13.7%	i
COc1ccc(NC(=O)CN(C)S(=O)(=O)c2ccc3[nH]c4c(c3c2)CCCC4)cc1Cl	·	i	0.0%	i
COc1cc(OC)c(C(=O)O/N=C(\N)c2cccc(C)c2)cc1OC	-54.3%	i	?	i
O=C(Nc1ccccc1Cl)C1CCN(c2nc3ccccc3nc2C(F)(F)F)CC1	·	i	11.5%	i
CCCN1C(=O)/C(=C/c2ccc3c(c2)OCO3)NC1=S	-7.2%	i	14.1µM*	?
Cc1noc(/C=C/N(C)C)c1S(=O)(=O)N1CCCC(C(=O)Nc2ccc3c(c2)OCO3)C1 (stereo not drawn)	0.2%	5.62µM*	1.6%	i
CCc1nnc(NC(=O)c2nc(S(=O)(=O)Cc3ccccc3)ncc2Cl)s1	6.6%	i	20.1%	i
Nc1nc2cc(Cl)c(Br)cc2o1	3.2%	·	20µM*	i
COc1ccc2nc(N(Cc3cccnc3)C(=O)COc3ccccc3)sc2c1	·	i	15.8µM*	i
CC1(C(=O)NCCc2ccccc2)Cc2c(-c3ccc4c(c3)OCO4)ccnc2O1 (stereo not drawn)	-0.8%	i	21.5%	i
CC(Sc1nnc(NC2CCCCC2)s1)C(=O)Nc1ccc2c(c1)C(=O)c1ccccc1C2=O (stereo not drawn)	1.7%	?	35.5µM*	i
CCN(c1ccccc1)S(=O)(=O)c1cc(C(=O)OC(C)C(=O)Nc2ccc3c(c2)OCCO3)ccc1C (stereo not drawn)	-1.9%	17.8µM*	-9.6%	·
COC(=O)[C@]12C[C@H](CC(=O)N3CCCCC3)C(=O)N(Cc3ccccc3)C1=C[C@H](COCc1ccccc1)O[C@@H]2C	·	i	·	·
Cc1cccc(NC(=O)C2C3C=CC(C4CC34)C2C(=O)O)c1 (stereo not drawn)	9.1%	i	?	i
CCOC(=O)CC(NS(=O)(=O)c1ccc2[nH]c3c(c2c1)CCCC3)c1ccccc1Cl (stereo not drawn)	15.8µM*	?	20µM*	i
Cc1cccc(NC(=O)CSc2nc3c(c(=O)[nH]2)CN(Cc2ccc4c(c2)OCO4)CC3)c1C	·	i	6.2%	i
Cc1ccc(-n2c(CCC(=O)O)ccc2-c2cccs2)cc1C	4.9%	i	12.4%	i
Cc1cc(-c2nc3ccccc3s2)ccc1N	-17.2%	·	17.8µM*	i
SMILES	aSyn rescue	FUS yeast rescue	TDP-43 yeast inh	Abeta yeast res
COc1ccc(-c2c(NC(=O)c3ccco3)oc3c(C)cccc3c2=O)cc1	0.4%	i	14.1µM*	i
Cc1c(C)n(C)c2ccc(C(=O)N3CCN(c4ccccc4)CC3)cc12	6.9%	i	15.8µM*	i
Cc1cccc(-n2nnc(C(=O)NC3CCCc4ccccc43)c2N)c1 (stereo not drawn)	0.1%	i	15.8µM*	i
CCCNS(=O)(=O)c1ccc2nc(NC(=O)c3ccc(F)cc3)sc2c1	·	i	28.3%[9.22 µM]	i
COc1ccc(-n2c(=O)c3c4c(sc3n(Cc3ccc(F)cc3)c2=O)CN(C(C)=O)CC4)c(OC)c1	·	?	-3.3%	i
CSc1cccc(NC(=O)c2cc3c(COC(C)=O)cnc(C)c3oc2=O)c1	·	i	-2.7%	i
CCOc1ccc(S(=O)(=O)c2cn(Cc3ccc(C)cc3)c3ccc(OC)cc3c2=O)cc1	·	15.8µM*	20.8%	i
CCC(=O)N1N=C(c2cccs2)CC1c1ccc(OC)cc1 (stereo not drawn)	2.4%	i	?	i
O=C(Nc1cccs1)OC1CC2CC1[C@H]1CCCCN1C2 (stereo partly drawn)	·	i	·	·
